PGE2 EP2 inh: inhibitors of human EP2 prostaglandin E2 receptor. inhibition, % at 25 µM. 0.52% of 260,000 active. P43116. C6 glioma cells expressing human EP2, cAMP TR-FRET; cells stimulated with saturating PGE2;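 active = percent inhibition above 40 after rounding to a whole number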;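 also: rat C6 glioma host cells with rolipram phosphodiesterase inhibitor present; the protocol text gives 20 µM as final concentration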
EP2 mod: modulates human prostaglandin E2 receptor EP2 signaling. induction, % at 25 µM. P43116. 0.83% of 260,000 active. EP2-expressing cells, cAMP HTRF FRET, PGE2 co-stimulation;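 active = compounds whose cAMP rise, as percent of the full-agonist control response, exceeds 60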;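 also: rat C6 glioma line stably carrying human EP2 under a CMV promoter; the protocol text gives 20 µM as final concentration; 100% = response of wells given 1 µM PGE2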
S1P4 agonist: agonists of human S1P4 receptor; S1P4-expressing cell line, agonist reporter assay; activation, % at 4.98 µM; 0.35% of 220,000 active; AID 1509; in the data active = activation above about 11%;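 also: 0% = DMSO vehicle and 100% = reference agonist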
Target sequence (O95977 whole entry, looked up): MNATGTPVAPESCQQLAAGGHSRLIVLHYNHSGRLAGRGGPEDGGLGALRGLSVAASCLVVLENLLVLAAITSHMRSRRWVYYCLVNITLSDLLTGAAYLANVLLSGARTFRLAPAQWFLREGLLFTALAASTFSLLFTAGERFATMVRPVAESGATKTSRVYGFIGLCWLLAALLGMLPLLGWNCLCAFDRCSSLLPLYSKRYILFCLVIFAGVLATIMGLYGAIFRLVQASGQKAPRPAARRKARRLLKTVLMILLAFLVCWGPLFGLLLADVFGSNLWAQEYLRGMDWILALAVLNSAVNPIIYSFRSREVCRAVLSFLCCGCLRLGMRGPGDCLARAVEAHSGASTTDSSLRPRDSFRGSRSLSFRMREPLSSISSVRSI
S1P4 antag: human S1P4 receptor antagonism; S1P4-expressing cells, antagonist mode, reporter read-out; inhibition, % at 4.98 µM; 0.26% of 220,000 active; in the data active = inhibition above about 29%;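 also: 0% = wells stimulated with agonist and 100% = vehicle wells without agonist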
S1P3 antag: S1P3 (human) receptor antagonism; Q99500; CHO S1P3 NFAT-BLA reporter, FRET fluorescence, antagonist mode; inhibition, % at 4.98 µM; 0.27% of 170,000 active; AID 485;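 active = inhibition above the plate cutoff, the mean inhibition of test wells on that plate plus 3 SD, cut at about 28% in these data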;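 also: cells challenged with S1P at its EC80 of 0.8 µM; blue over green emission ratio from cleaved BLA substrate after 4 h stimulation; 0% = S1P-stimulated wells and 100% = unstimulated DMSO-only wells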
Insulin prom inh: TRM-6 insulin promoter activity inhibition; TRM-6 cells (human fetal islet line), insulin promoter-eGFP reporter, imaging; reporter expression induced with tamoxifen; inhibition, % at 2 µM; AID 1273; 0.9% of 130,000 active;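 active = inhibition above the mean plus 3 SD, with well images judged a real hit on visual review, cut at about 60% in these data, passing the limit was not always enough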
* hit, by the source's call; nt = not tested or not shown; ! = not active in a repeat. Hits are enriched below; roughly 2.4% of the tested compounds scored in any of these assays.

SMILES	PGE2 EP2 inh	EP2 mod	S1P4 agonist	S1P4 antag	S1P3 antag	Insulin prom inh
CC(C)NC[C@@H](O)c1ccc(O)c(O)c1	9	80*	0	-7	1	50
Cc1ccc2[nH]c3c(=O)n(N)c(C)nc3c2c1	4	-17	0	1	-20	94*
CCOc1ccc2nc(SCC)[nH]c2c1	7	2	0	0	nt	86*
O=C1/C(=C\c2ccccc2)[C@@H](NC2CCCCC2)c2ccccc21	58*	-2	nt	nt	nt	nt
C#CCn1c(-c2cccs2)nc2ccccc21	2	-2	1	7	5	93*
[Cu].c1ccc2c(c1)-c1nc-2nc2[n-]c(nc3nc(nc4[n-]c(n1)c1ccccc41)-c1ccccc1-3)c1ccccc21	54*	1	nt	nt	nt	nt
O=C(NCCCNC(=O)c1cccnc1)c1cccnc1	13	-18	nt	nt	nt	nt
O=[N+]([O-])c1ccccc1N=Nc1c(O)[nH]c2ccc(S(=O)(=O)O)cc12	37	8	nt	nt	nt	nt
CCNC(=O)C(C)Oc1ccc(Cl)cc1Cl (stereo unspecified)	5	-4	-1	-20	-8	nt
Cc1ccc2c(n1)CC(C)(C)C/C2=N\O	2	-12	-2	-8	nt	90*
CCC(c1nnnn1C(C)(C)C)N(Cc1cc2cc(C)ccc2[nH]c1=O)C1CCCCC1 (stereo unspecified)	17	75*	nt	nt	nt	nt
O=C(COc1ccc2nsnc2c1)NCc1nc(-c2ccccc2)no1	50*	-51	nt	nt	nt	nt
Cc1cc(C)c2[nH]c(=O)c(CN(Cc3ccco3)S(=O)(=O)c3cc(Cl)ccc3C)cc2c1	15	-2	nt	nt	nt	nt
CO[C@H]1C=CO[C@@]2(C)Oc3c(C)c(O)c4c(O)c(c(C=NN5CCN(C)CC5)c(O)c4c3C2=O)NC(=O)C(C)=CC=C[C@H](C)[C@H](O)[C@@H](C)[C@@H](O)[C@@H](C)[C@H](OC(C)=O)[C@@H]1C	13	5	0	-14	-4	0
O=C1/C(=C/c2cccnc2)Sc2ccccc21	49*	-34	-4	6	nt	50
COC(=O)c1cccc(NC(=O)CSc2nnc(COc3cccc4ccccc34)n2C)c1	15	-48	nt	nt	nt	nt
CN1CCN(S(=O)(=O)c2ccc(Cl)c(S(=O)(=O)N3CCN(C)CC3)c2)CC1	12	-69	nt	nt	nt	nt
CCN(CC)c1ccc(NC(=O)C2CC(=O)N(Cc3ccccc3)C2)cc1 (stereo unspecified)	2	-49	0	-4	-9	38
CCn1c(SCC(=O)Nc2cccc(Cl)c2Cl)nc2c1c(=O)n(C)c(=O)n2C	17	1	nt	nt	nt	nt
CCOP1(=O)OCC2OC(n3cnc4c(N)ncnc43)C(O)C2O1 (stereo unspecified)	5	104*	0	-6	-17	nt
CCOC(=O)c1cc2c(ccn2C)n1Cc1ccccc1Cl	7	63*	0	0	-14	5
Cc1ccccc1NC(=O)CSc1nc2c(c(-c3ccco3)c1C#N)CCCC2	20	25	2	-1	79*	-17
O=C(Cn1nc(-c2ccccc2)ccc1=O)NCC1COCCO1 (stereo unspecified)	9	7	-2	-1	1	100*
COc1ccc(S(=O)(=O)N(Cc2cccnc2)Cc2cc3cc(OC)ccc3[nH]c2=O)cc1	18	-88	nt	nt	nt	nt
COc1ccc(-c2nc3c(c(SCC(=O)N4CCOCC4)n2)COC(C)(C)C3)cc1	6	-47	1	6	nt	61*
SMILES	PGE2 EP2 inh	EP2 mod	S1P4 agonist	S1P4 antag	S1P3 antag	Insulin prom inh
COc1ccc(-n2nnnc2S(=O)(=O)CC(=O)N2CCCCC2)cc1	11	-12	-3	54*	18	nt
COc1ccccc1CN(Cc1nc2ccccc2c(=O)[nH]1)S(=O)(=O)c1ccc(C)cc1	15	61*	1	-8	nt	-116
c1cncc(CSc2nnc(-c3cccnc3)n2Cc2ccco2)c1	2	-22	0	-1	-27	nt
COc1ccc(CCNc2nc(N3CCCCC3)nc(N3CCCCC3)n2)cc1OC	16	61*	1	7	48	38
CCOC(=O)N1CCC(N2Cc3cccc(C(=O)Nc4ccc(F)cc4)c3C2=O)CC1	2	-7	-1	7	nt	-20
S=C1SCN(C2CCCCCCCCCCC2)CN1C1CCCCCCCCCCC1	41*	12	nt	nt	nt	nt
O=C(CN1CCC(c2ccccc2F)CC1)NC1CCCC1	5	-62	nt	nt	nt	nt
O=c1[nH]c(=S)[nH]c(-c2ccccc2)c1Cc1c(O)ccc2ccccc12	46*	4	nt	nt	nt	nt
CCOC(=O)c1ccc2nc(NC(=O)c3ccccc3)sc2c1	19	-55	nt	nt	nt	nt
Cc1ccc(-n2nnnc2SCC(=O)c2ccc3c(c2)OCCO3)c(C)c1	21	-75	nt	nt	nt	nt
Cc1ccc2c(c1)/C(=N/OS(=O)(=O)c1ccccc1)CCS2	8	nt	0	-14	nt	-22
COc1ccc(-c2nnc(SCC(=O)OC3CCCCC3)n2C)cc1	7	4	nt	nt	nt	nt
COc1ccccc1CCCNC(=O)c1n[nH]c2c1CCCCC2	7	-90	nt	nt	nt	nt
N#Cc1ccc(N=c2ssnc2Cl)cc1	147*	-29	0	-12	nt	6
Cc1ccc(C2=C(Cl)C(=O)C(c3ccc(C)cc3)=C(Cl)C2=O)cc1	46*	22	nt	nt	nt	nt
COc1ccc(-c2nn3c(C4CCCCC4)nnc3s2)cc1OC	7	61*	0	2	nt	nt
C=CCn1c(N2CCC(C(=O)NCC(C)c3ccccc3)CC2)nc2ccccc21 (stereo unspecified)	9	-61	nt	nt	nt	nt
CCOc1ccc(-c2csc3ncn(CC#N)c(=O)c23)cc1	8	-20	nt	nt	nt	nt
CCCc1cc(C(=O)NCc2nc(-c3ccccc3)no2)n[nH]1	6	-39	nt	nt	nt	nt
Cc1ccc(C)c2nc(SCC(=O)Nc3nccs3)c(C#N)cc12	26	70*	nt	nt	nt	nt
CCN(CC)C(=O)c1ccc(NS(=O)(=O)c2ccccc2)cc1	8	1	0	-10	-55	100*
COCCN=C1Sc2nc3cc4c(cc3cc2CN1Cc1ccco1)OCO4	10	37	nt	nt	nt	nt
O=C(NCC1(c2ccccc2)CCCC1)C1(c2ccccc2)CCCC1	3	62*	1	-7	nt	-39
CC[C@H](C)C(=O)O[C@H]1CCC=C2C=C[C@H](C)[C@H](CC[C@@H]3C[C@@H](O)CC(=O)O3)[C@H]21	6	34	1	0	-17	-133
O=C(O)CCC(=O)c1ccc2ccc3cccc4ccc1c2c34	53*!	-23	1	-3	-10	nt
Nc1c(C(=O)O)cnn1-c1cccc(Cl)c1	11	-13	nt	nt	nt	nt
O=C(CN1CCC(n2nnc3cc(C(F)(F)F)ccc32)CC1)NCc1ccccc1	6	-28	nt	nt	nt	nt

Screens as filed in PubChem.
